Out of some 100,000 compounds screened, about 620 (0.62%) were called active. Only a selection was taken, and actives are over-represented in it overall. Values without a mark were called inactive. The calls were made as follows: active = z-score of 3 or more in at least 2 runs; inactive = the rest.
experiment: TAR RNA-Tat peptide displacers, HIV-1, primary screen, biochemical, FRET, FAM/TAMRA-labeled Tat (AID 1259389); conditions: HIV-1 TAR RNA, Tat peptide displacement FRET; active compounds read high

Row | SMILES | z-score
1 | O=C(O)c1ccc2c(=O)[nH]c3c(C(=O)NC4CCCCC4)sc(=S)n3c2c1 | 10.3 (active)
2 | COc1ccc(Cl)cc1N1CC(O)=C(c2nc3ccccc3n2C)C1=N | 0.34
3 | C=CCSc1ncc(Cl)c(C(=O)Nc2c(C(=O)Nc3ccc(OC)cc3)oc3ccccc23)n1 | 1.45
4 | CSc1cccc(NC(=O)N2c3ccccc3NC3=C(C(=O)CCC3)C2c2ccco2)c1 (centres undefined) | 0.6
5 | COC(=O)c1cccc(N2C(=O)C3C4C=CC(CC4)C3C2=O)c1 (centres undefined) | -0.18
6 | Cc1c(C(=O)N2CCC(C)CC2)c(S(=O)(=O)N2CCN(C3CCCCC3)CC2)c(C)n1C | 1.14
7 | Cn1cc(NC(=O)Nc2cccc(Cl)c2)c2ccccc2c1=O | -0.05
8 | COc1cc(C2OC(c3ccc(Br)cc3)=NN2C(C)=O)ccc1OC(C)=O (centres undefined) | 1.63
9 | O=C1CSc2ccc(S(=O)(=O)NCc3ccccc3)cc2N1 | 0.46
10 | CCC(C)NC(=O)c1ccc(CN2C(=O)C(C)=C(c3ccc(C)cc3)S2(=O)=O)cc1 (centres undefined) | 1.92
11 | COc1ccc(-c2nc3ccccc3[nH]2)cc1OC | 2.05
12 | CC1=C(C(=O)OCc2ccccc2)C(c2ccc(O)cc2)C2=C(CC(C)(C)CC2=O)N1 (centres undefined) | 1.82
13 | CCc1nc2nc(CSc3nnc(NC(=O)c4ccccc4)s3)cc(=O)n2[nH]1 | 2.53
14 | Cc1ccc(S(=O)(=O)Nc2ccc3c(c2)oc(=O)n3C)cc1 | 1.19
15 | CN1C(C(=O)NCc2ccccc2)=CC(c2ccc3c(c2)OCO3)=NS1(=O)=O | 3.21 (active)
16 | COc1cc(C)c(S(=O)(=O)N2CCc3cc4cc(C)ccc4nc32)cc1C | -1.52
17 | COc1cc(C2CC(=O)N3CN(c4ccccc4)CSC3=C2C#N)ccc1O (centres undefined) | 31.5 (active)
18 | C#CCSc1nc2c(c(=O)[nH]1)C(c1ccc(OCCCC)cc1)CC(=O)N2 (centres undefined) | -0.97
19 | O=c1c2ccccc2nc2sc(Nc3ccc4c(c3)OCO4)nn12 | 18.8 (active)
20 | NC(=O)C1CCN(c2nc3c(S(=O)(=O)c4cccc(Cl)c4)nnn3c3ccsc23)CC1 | 0.52
21 | O=C(Cn1nc(-c2ccccc2)c2cnc3cc4c(cc3c21)OCCO4)NC1CCCC1 | -0.04
22 | COc1ccc(-n2c(=O)[nH]c(=O)c3sc(NC(=O)Nc4ccccc4)nc32)cc1 | -0.15
23 | O=C(NCc1ccc2c(c1)OCO2)c1sc2ncccc2c1-n1cccc1 | 0.34
24 | C[C@@H]1O[C@@H](OC[C@H]2O[C@@H](Oc3cc(O)c4c(c3)O[C@H](c3ccc(O)c(O)c3)CC4=O)[C@H](O)[C@@H](O)[C@@H]2O)[C@H](O)[C@H](O)[C@H]1O | 3.52 (active)
25 | CCCSc1ncc(CO)n1Cc1ccccc1 | 1.26

Row | SMILES | z-score
26 | Nc1cc(=O)nc(SCc2ccccc2)n1Cc1ccco1 | 0.7
27 | Cc1cc2nc(COC(=O)c3ccccc3Cl)cc(=O)n2o1 | 0.42
28 | CC1Sc2ccc(S(=O)(=O)N(C)c3ccc(Br)cc3)cc2NC1=O (centres undefined) | 1.17
29 | C=C(C)Cn1c(CN2CCOCC2)nc2ccccc21 | 0.03
30 | COc1cc(NC(=O)NCC2CCCO2)cc2sc(NS(=O)(=O)c3ccccc3)nc12 (centres undefined) | 0.36
31 | CCN(CC)C(=O)Cn1c(-n2nc(C)cc2C)nc2c(c1=O)CCCC2 | 1.12
32 | Cc1cccc(C)c1OCc1cc(=O)n2nc(-c3ccco3)sc2n1 | 36.5 (active)
33 | Cc1cccc(NS(=O)(=O)c2ccc(-c3ccc(=O)[nH]n3)o2)c1C | 0.96
34 | CCc1cccc(NS(=O)(=O)c2ccc(/C=C/c3onc(C)c3[N+](=O)[O-])cc2)c1 | 1.16
35 | COc1ccc(N2CSC3=C(C#N)C(c4cccc(Br)c4)CC(=O)N3C2)cc1 (centres undefined) | -0.77
36 | Cc1ccc(C2CC(c3cccc(C)c3)n3nc(N)nc3N2)cc1 (centres undefined) | 0.73
37 | Cc1nc2nc(Cc3ccccc3)[nH]n2c(=O)c1C | 2.84
38 | Cc1ccsc1CCNC(=O)CCS(=O)(=O)c1ccc2c(c1)CC(C)N2C(=O)C1CC1 (centres undefined) | -0.02
39 | Cc1cc(-c2ccc(S(=O)(=O)N3CCc4ccccc4C3)s2)on1 | 0.06
40 | CC1CCCCN1CCCNC(=O)c1noc2c1CCc1sccc1-2 (centres undefined) | 1.13
41 | Cc1nnc(NC(=O)CN2C(=O)c3cccnc3Sc3ccccc32)s1 | 1.32
42 | Cc1ccc(C2Nc3cccc4cccc(c34)N2)cc1 | 6.71 (active)
43 | COc1ccccc1N1CCN(Cc2cc(=O)n3nc(C4CCCCC4)sc3n2)CC1 | 0.09
44 | CCOc1ccccc1NS(=O)(=O)c1cc2c3c(c1)C(C)C(=O)N3CCC2 (centres undefined) | 2.12
45 | Cc1nnc2sc(-c3ccco3)nn12 | -1.16
46 | C=CCN(Cc1nc(-c2cccc(C)c2)no1)S(=O)(=O)c1ccccc1 | 1.74
47 | O=C(NCc1ccc2c(c1)OCO2)c1sc(=S)n2c1[nH]c(=O)c1ccccc12 | 8.38 (active)
48 | CCc1ccc(Nc2nn3c(=O)c4cc5c(cc4nc3s2)OCO5)cc1 | 3.98
49 | C=CCOc1ccc(C2c3c(oc4ccc(F)cc4c3=O)C(=O)N2CCOC)cc1 (centres undefined) | 2.08

— PubChem BioAssay AID1259389 (Center for Chemical Genomics, University of Michigan, 2018)
